# Hits are enriched below; roughly 21% of the tested compounds scored in any of these assays.
# ClpP mod = qHTS Assay for Activators of ClpP | AID 651965, 2013 | hit rate 1.9% among 340,000 | purified B. subtilis ClpP, FRET peptide cleavage, 20 min | Potency, µM (series often up to 57.5 µM), inactives show at the highest dose activity change, negative = active; active = well fitted falling curve with a large enough effect; inconclusive = small, poorly fitted or top-dose-only effect; inactive = no such curve, though single readings can be large or run the other way; note: potency is the fitted concentration of half-maximal effect; the source files actives as falling curves though it sought activators and does not explain the sign; nearly all actives have a fitted effect of over 65% in size
#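 FRET quenching reversal measured ClpP activation: 10 microg/mL B. subtilis ClpP at pH 8 with the FRET-FV decapeptide, read at 430 nm after 320 nm excitation. The 20-min minus 0-min signal was scaled between DMSO/no-enzyme wells and ADEP (5.8 microM final).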
# D3 antag = D3 dopamine receptor (human) antagonism; P35462; D3R cells, DiscoveRx beta-arrestin luminescence, antagonist mode; stronger effect = lower value; max response, negative = inhibition, %; hit rate 2.5% among 360,000; AID 652054; in the data active = max response below about -50%; inconclusive = no clear call, values can overlap the other calls; note: % is set by controls: 0 for no effect and ±100 for the full control effect
#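 Cells plated overnight at 1500 cells/well, then exposed to library compounds with dopamine controls for 90 minutes at 37 degrees C. DiscoveRx reagent added for 30–60 minutes at room temperature; luminescence read, quantitative HTS format.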
# TDP1 cell CPT = growth inhibition of DT40 Tdp1-/-;hTDP1 cells with camptothecin (screen for TDP1 inhibitors); Potency, µM (titrated, usually from 46.2 µM), inactives show at the highest dose activity change, negative = growth inhibition, hits mostly inhibitors; hit rate 12% among 420,000; AID 686979; chicken DT40 Tdp1-/-;hTDP1 cells + 20 nM CPT, ATP luminescence, 48 h; note: potency is the fitted concentration of half-maximal effect; % is set by controls: 0 for no effect and ±100 for the full control effect; nearly all actives have a fitted effect of over 55% in size
#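 Chicken DT40 Tdp1-/- cells stably complemented with human TDP1 were seeded at 400 cells/well in medium containing 20 nM camptothecin, exposed to pin-transferred compounds, and grown at 37 °C for at least 48 hr. Viability was read as ATP luminescence.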
# IL1B secr inh = blocks inflammasome-driven IL-1 beta release. THP-1 LPS/ATP IL-1B secretion, AlphaLISA, 16 h; stronger effect = lower value. activity change, % at 57.5 µM. hit rate 4.7% among 360,000; in the data active = activity change below about -50%; inconclusive = mostly about -30% to -49%; note: % is set by controls: 0 for no effect and ±100 for the full control effect
#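 Secreted IL-1B measured by AlphaLISA bead assay after 16 h compound exposure of THP-1 cells; compounds (final up to 57.5 uM) added 1 h before LPS (250 ng/mL) and ATP (1.25 mM) stimulation; lower signal means less secretion.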
# D3 ag = agonists of human D3 dopamine receptor | P35462 | D3R DiscoveRx beta-arrestin cells, luminescence, 90 min | hit rate 0.58% among 410,000 | max activation, %; in the data active = max activation above about 30%; note: 0% is about no effect
#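 Agonist mode: compounds and dopamine controls were applied to plated cells for 90 min at 37 degrees C after an overnight attachment at 1500 cells/well. Luminescent read-out followed 30 - 60 minutes at room temperature with DiscoveRx detection reagent.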
# DT40 TDP1 no CPT = qHTS for Inhibitors of human tyrosyl-DNA phosphodiesterase 1 (TDP1): qHTS in cells in absence of CPT | AID 686978, 2013 | DT40 Tdp1-/- hTDP1 cells, no CPT, ATP luminescence, 48 h | Potency, µM (highest dose often 46.2 µM), for the others: at the top dose activity change, negative = growth inhibition, hits mostly inhibitors | hit rate 15% among 420,000; note: potency is the fitted concentration of half-maximal effect; % is set by controls: 0 for no effect and ±100 for the full control effect; nearly all actives have a fitted effect of over 55% in size
#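 Cells were dispensed at 400 per well, compounds added by pin tool, plates incubated ≥48 hr at 37 °C, then CellTiter-Glo added for 30 min at room temperature before luminescence reading. Line: DT40 Tdp1-/- complemented with hTDP1; camptothecin omitted.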
# * = called active by the depositor; ? = inconclusive; . = no result given; [ ] = remark or other dose. Unless noted, calls come from the whole dose curve; as a rule, active = well fitted inhibition curve with a large enough effect; inconclusive = small, poorly fitted or top-dose-only effect; inactive = flat fitted curve, though single readings scatter.
SMILES,ClpP mod,D3 antag,TDP1 cell CPT,IL1B secr inh,D3 ag,DT40 TDP1 no CPT
COc1ccc(OCCN2CCN(C(=O)c3ccc(OC)c(OC)c3)CC2)cc1,.,9,-4%,8,112*,-34%
O=C(NCc1cccnc1)/C(=C/c1ccc(-c2cccc(Cl)c2)o1)S(=O)(=O)c1ccccc1,1%,-19,?,-106*,-1,?
CC(=NNC(=O)c1ccncc1)c1ccccc1O,.,-23,0.18µM*,156,-25,0.13µM*
COc1ccc(/C=C2/CCCC(CN(C)C)C2=O)cc1 (configuration not stated),-1%,?,0.52µM*,-72*,-16,0.58µM*
CCCCn1c(N)c(N(CCOC)C(=O)COC(=O)C(C)(C)Oc2ccc(Cl)cc2)c(=O)[nH]c1=O,1%,-15,-28%,3,-19,-14%
Cc1ccccc1NC(=O)CN1C(=O)CCn2nc(-c3cccn3C)cc21,1%,.,-2%,.,11,-5%
CC(=O)N1CCCc2cc(S(=O)(=O)N3CCC(C(=O)Nc4ccc(C)cc4Cl)CC3)ccc21,-1%,.,15µM*,.,10,16µM*
Cc1ccc2nc(Cl)nc(-c3ccccc3)c2c1,.,-12,-19%,-12,-4,?
COc1ccc(C(=O)NCC(c2cccnc2)N2CCN(c3ccccc3OC)CC2)cc1 (configuration not stated),-1%,.,18µM*,.,-12,12µM*
CCN(CC)CCn1c2c(c(SCC(=O)Nc3cc(OC)cc(OC)c3)nc1=O)CCC2,-4%,6,-21%,-17,1,-30%
COc1cccc(-c2cc(C(=O)NCCc3ccc(OC)c(OC)c3)no2)c1,-5%,.,5%,.,4,2%
CCCNC(=O)C1(C)CCCN(C(=O)COCc2ccccc2)C1 (configuration not stated),-1%,-2,5%,0,8,15%
COc1ccc(N2CC(C)Cn3c2nc2c3c(=O)n(Cc3ccc(C)cc3)c(=O)n2C)c(OC)c1 (configuration not stated),.,2,?,?,5,16µM*
CCOc1ccc(NC(=O)CSC2=Nc3ccccc3C3=NC(CCC(=O)NCc4ccco4)C(=O)N23)cc1 (configuration not stated),1%,.,?,.,2,?
COC(=O)[C@@H]1C[C@H]1[C@@H](NC(=O)c1cc(C)on1)c1ccccc1,3%,15,-2%,23,-5,28%
CCOc1ccc(OCC)c(S(=O)(=O)n2ccnc2C)c1,.,-17,-13%,0,-11,-12%
COc1ccc(OC)c2sc(NC(=O)c3cccc(N4C(=O)CCC4=O)c3)nc12,-4%,6,-7%,-18,7,-10%
Cc1ccc(-c2nnn(CC(=O)Nc3ccc4nn(-c5ccccc5)nc4c3)n2)o1,14µM*,2,-25%,-10,2,-23%
O=[N+]([O-])c1cc(S(=O)(=O)NC2=NCCCCC2)ccc1NCC1CCCCC1,2%,1,16µM*,-5,-3,?
Cc1cccc(N2C(=O)c3cccc4c(N5CCCCC5)c([N+](=O)[O-])cc(c34)C2=O)c1C,4%,17,?,0,1,?
CC1CN(S(=O)(=O)c2cc(C(=O)N(CCc3ccccc3)Cc3ccccc3)ccc2Cl)CC(C)O1 (configuration not stated),-1%,13,12µM*,-4,7,10µM*
O=C(CN1C(=O)C2CCCCC2C1=O)Nc1nc(-c2ccccn2)cs1 (configuration not stated),-1%,-7,12µM*,50,-10,10µM*
Cc1ccc2c(c1)c1c(n2CC(O)CNC2CCCC2)CCCC1 (configuration not stated),?,26,?,-90*,-2,?
CC1CCCC(C)N1C(=O)CSc1nnc(COc2ccc(F)cc2)o1 (configuration not stated),2%,2,?,-3,4,?
O=C(Nc1ccccc1C(=O)O)c1cc(S(=O)(=O)N2CCOCC2)c(Br)s1,-3%,2,-3%,1,-7,-5%
SMILES,ClpP mod,D3 antag,TDP1 cell CPT,IL1B secr inh,D3 ag,DT40 TDP1 no CPT
COc1cccc(/C=N/NC(=O)c2cc(-c3ccccn3)nc3ccccc23)c1O,.,5,9.2µM*,87,2,8.2µM*
CCOC(=O)c1c(N2C(=O)C=CC2=O)sc(C)c1C,0%,14,1.2µM*,-96*,1,2.6µM*
COCCNC(=O)CCc1c(C)nc2c(c(C)nn2-c2ccc(C)c(C)c2)c1C,4%,13,?,-8,-1,16µM*
O=C(Nc1cccc(C(F)(F)F)c1)C1CCCN(S(=O)(=O)c2cccc3nsnc23)C1 (configuration not stated),63%,.,16µM*,.,-4,21µM*
CN1CCc2c1nc1ccccc1c2NC(=O)CN1CCCC1,.,-17,-5%,-4,-4,?
COc1cccc(C(=O)N/N=C/c2ccc(Oc3ccc([N+](=O)[O-])cn3)c(OC)c2)c1,1%,-9,21µM*,-8,-5,?
COc1ccccc1CN1CCCC(n2cc(C(=O)N3CCCC3)nn2)C1 (configuration not stated),.,.,42%[9.04 µM],.,.,?
N#Cc1ccsc1NC(=O)CN1CCN(c2ccccc2O)CC1,-15%,16,10%,12,2,7%
O=C(NN=Cc1ccc2c(c1)CCC2)c1ccccc1[N+](=O)[O-],-1%,?,23µM*,3,4,18µM*
COc1ccc(NC(=O)C(C)Sc2nnc3c4c(nc(-c5ccc(OC)cc5)n23)CC(C)(C)OC4)cc1 (configuration not stated),-23%,2,21µM*,-1,-4,15µM*
CSc1ccc(CNC(=O)C2(C)CCCN2CC(C)C)cc1 (configuration not stated),-6%,3,18µM*,10,-2,16µM*
Cc1ccc(-c2csc(Cc3nc(-c4cc5ccccc5oc4=O)cs3)n2)cc1,?,3,18µM*,-27,12,23µM*
